Among the test systems are NCI-H23 lung; NCI-H226 lung; NCI-H322M lung; HOP-62 NSCLC; NCI-H460 lung; HOP-92 NSCLC; NCI-H522 lung; A549/ATCC NSCLC; 786-0 renal; COLO 205 colon; DU-145 prostate; K-562 leukemia; MALME-3M melanoma; MDA-MB-231 breast; RXF 393 renal; SF-268 CNS; SF-295 CNS; SF-539 CNS; UACC-257 melanoma; M14 melanoma.
Test in all cases: NCI-60 one-dose screen, 48 h (100 = growth as untreated, 0 = no growth, -100 = all killed)
Common to all, as to conditions: 10 µM unless noted

Several values for one entry are separate records, joined by “and”; a condition that tells them apart may be missing. Equal values may be shown once. Compounds without any hit were thinned out: in the full panel of roughly 83,000, 20% have a hit.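 Activity criterion: percent growth below 10, measured after cells in 96-well plates were exposed to a single compound concentration for 48 hours.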 Activity calls are given as the source filed them.

Regarding `COC(=O)c1nc(=S)[nH]c(C(=O)OC)c1C(=O)c1ccc(OC)cc1`, the growth in the assay with NCI-H23 lung was 97.4% (inactive); in the assay with NCI-H226 lung, 90.7% (inactive); in the assay on NCI-H322M lung, 104% (inactive); in the assay with HOP-62 NSCLC, 123% (inactive); in the assay with NCI-H460 lung, 114% (inactive); in the assay on HOP-92 NSCLC, 95.9% (inactive). Also, the growth in the assay with NCI-H522 lung is 101% (inactive); in the assay on A549/ATCC NSCLC, 118% (inactive); in the assay with 786-0 renal, 113% (inactive); with COLO 205 colon it was 117% (inactive); with DU-145 prostate, 117% (inactive); with K-562 leukemia it was 106% (inactive). Also, the growth in the assay on MALME-3M melanoma is 97.5% (inactive); in the assay with MDA-MB-231 breast it was 100% (inactive); in the assay on RXF 393 renal, 108% (inactive); in the assay with SF-268 CNS it was 112% (inactive); with SF-295 CNS, 99.6% (inactive); with SF-539 CNS it was 99.3% (inactive). In addition, the figures for the growth in the assay on UACC-257 melanoma and with M14 melanoma were 109% (inactive) and 108% (inactive), respectively.

Take `Cc1cc2nc3ccc(=[N+](C)C)cc-3sc2cc1N`: the growth was 21.7% (inactive) in the assay on NCI-H23 lung; 43.3% (inactive) and 58.9% (inactive) in the assay on NCI-H226 lung; 22.6% (inactive) and 38.3% (inactive) in the assay with NCI-H322M lung; 0.425% (active) and 42.7% (inactive) in the assay on HOP-62 NSCLC; 6.67% (active) and 7.84% (active) with NCI-H460 lung; 43.1% (inactive) and 8.68% (active) with HOP-92 NSCLC. In addition, the growth with NCI-H522 lung was -55.4% (active) and 13% (inactive); in the assay on A549/ATCC NSCLC, 6.81% (active) and 7.05% (active); in the assay on 786-0 renal, 39.4% (inactive) and 35.9% (inactive); in the assay on COLO 205 colon, -68.6% (active) and -23.5% (active); with DU-145 prostate it was 3.25% (active) and -41.6% (active); in the assay on K-562 leukemia, 7.3% (active). Besides, the growth in the assay on MALME-3M melanoma was -47.8% (active) and -3.68% (active); in the assay on MDA-MB-231 breast, -18.8% (active) and -10.4% (active); with RXF 393 renal, 51.6% (inactive) and 36% (inactive); in the assay on SF-268 CNS, -8.64% (active) and -29.4% (active); with SF-295 CNS, 4.64% (active) and 15.1% (inactive); in the assay on SF-539 CNS, -39.6% (active) and 3.1% (active). The growth was 24.9% (inactive) and 61.4% (inactive) in the assay on UACC-257 melanoma; -26.3% (active) and 8.5% (active) in the assay with M14 melanoma.

As for `CCC/C(=N/NC(N)=O)c1ccco1`, the growth in the assay on NCI-H23 lung was 99.1% (inactive); in the assay with NCI-H226 lung, 96.1% (inactive); in the assay with NCI-H322M lung, 96.5% (inactive); with HOP-62 NSCLC, 79.7% (inactive); in the assay on NCI-H460 lung, 104% (inactive); in the assay on HOP-92 NSCLC, 82.7% (inactive). Also, the growth in the assay with NCI-H522 lung is 76.3% (inactive); in the assay on A549/ATCC NSCLC it was 93.4% (inactive); with 786-0 renal it was 89.7% (inactive); in the assay on COLO 205 colon, 107% (inactive); in the assay with DU-145 prostate it was 109% (inactive); in the assay with K-562 leukemia it was 104% (inactive). Also, the growth in the assay with MALME-3M melanoma is 83.8% (inactive); with MDA-MB-231 breast, 100% (inactive); in the assay on RXF 393 renal it was 105% (inactive); in the assay with SF-268 CNS, 102% (inactive); in the assay on SF-295 CNS, 98.4% (inactive); in the assay with SF-539 CNS, 93% (inactive). In addition, the values for the growth in the assay on UACC-257 melanoma and with M14 melanoma were 98.6% (inactive) and 97.6% (inactive), respectively.

As to `CC(C)(C)C1CCC(=NO)CC1` (stereo not given), the growth in the assay with NCI-H23 lung is 95.5% (inactive); in the assay on NCI-H226 lung, 99.9% (inactive); with NCI-H322M lung, 106% (inactive); in the assay on HOP-62 NSCLC, 95.9% (inactive); in the assay with NCI-H460 lung, 99.6% (inactive); in the assay on HOP-92 NSCLC it was 71.4% (inactive). In addition, the growth is 92.5% (inactive) in the assay with NCI-H522 lung; 91.6% (inactive) in the assay with A549/ATCC NSCLC; 94.5% (inactive) in the assay on 786-0 renal; 117% (inactive) in the assay on COLO 205 colon; 112% (inactive) with DU-145 prostate; 128% (inactive) with K-562 leukemia. For the same compound, the growth is 103% (inactive) in the assay on MALME-3M melanoma; 104% (inactive) in the assay on MDA-MB-231 breast; 90.6% (inactive) in the assay with RXF 393 renal; 109% (inactive) in the assay with SF-268 CNS; 98.3% (inactive) in the assay on SF-295 CNS; 96.2% (inactive) in the assay on SF-539 CNS. For the same compound, the figures for the growth in the assay on UACC-257 melanoma and with M14 melanoma were 76.4% (inactive) and 100% (inactive), respectively.

Regarding `N#Cc1c[nH]n2ccnc12`, the growth in the assay with NCI-H23 lung is 99.3% (inactive); with NCI-H226 lung it was 96% (inactive); with NCI-H322M lung it was 98.7% (inactive); with HOP-62 NSCLC, 86% (inactive); in the assay with NCI-H460 lung, 119% (inactive); with HOP-92 NSCLC, 99.5% (inactive). For the same compound, the growth is 87.8% (inactive) in the assay on NCI-H522 lung; 86.7% (inactive) in the assay on A549/ATCC NSCLC; 97.3% (inactive) with 786-0 renal; 109% (inactive) with COLO 205 colon; 111% (inactive) in the assay on DU-145 prostate; 106% (inactive) in the assay on K-562 leukemia. Moreover, the growth with MALME-3M melanoma is 106% (inactive); in the assay on MDA-MB-231 breast, 111% (inactive); with RXF 393 renal, 113% (inactive); in the assay on SF-268 CNS it was 107% (inactive); in the assay with SF-295 CNS, 99.8% (inactive); with SF-539 CNS, 104% (inactive). Further, the values for the growth in the assay on UACC-257 melanoma and in the assay on M14 melanoma were 97.7% (inactive) and 94.9% (inactive), respectively.

As for `COC(=O)c1nc(N)nc(C(=O)OC)c1C(=O)c1cccc2ccccc12`, the growth in the assay with NCI-H23 lung was 101% (inactive); with NCI-H226 lung it was 97.1% (inactive); in the assay with NCI-H322M lung, 109% (inactive); in the assay with HOP-62 NSCLC, 105% (inactive); in the assay with NCI-H460 lung, 139% (inactive); with HOP-92 NSCLC, 85.5% (inactive). The growth was 101% (inactive) in the assay on NCI-H522 lung; 107% (inactive) in the assay with A549/ATCC NSCLC; 110% (inactive) with 786-0 renal; 144% (inactive) with COLO 205 colon; 121% (inactive) with DU-145 prostate; 111% (inactive) in the assay with K-562 leukemia. The growth in the assay on MALME-3M melanoma is 103% (inactive); in the assay with MDA-MB-231 breast it was 105% (inactive); with RXF 393 renal it was 105% (inactive); with SF-268 CNS, 116% (inactive); in the assay on SF-295 CNS, 98.7% (inactive); in the assay on SF-539 CNS, 95.4% (inactive). The growth is 118% (inactive) in the assay with UACC-257 melanoma and 108% (inactive) in the assay on M14 melanoma.

The record behind these values is PubChem BioAssay (NCI).
